Laboratory results from PubChem BioAssay AID1671194 (National Center for Advancing Translational Sciences (NCATS), 2021).
Hit rate of the full screen: of about 140,000 compounds, about 240 (0.17%) were called active. Inconclusive results (about 9%) are left out. The sample holds actives, similar compounds and a random draw of the others, so the mix is not that of the screen. Unmarked numbers belong to inactive results. The call rests on the fitted dose curve; in most records, active means well fitted inhibition curve with a large enough effect; inconclusive means small, poorly fitted or top-dose-only effect; inactive means no such curve, though single readings can be large or run the other way.

Assay: Primary qHTS assay for inhibitors of alpha-synuclein gene (SNCA) expression; further: nearly all actives have a fitted effect of over 45% in size;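 on activity change, negative = inhibition: plate controls were DMSO cells for no effect and cell-free wells for full effect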
Conditions: HEK-293 SNCA-luciferase knock-in, luminescence, 24 h; series mostly up to 57.2 µM; activity change, negative = inhibition: at the top concentration
Potency means the concentration at half of the fitted maximal effect.

Compound	activity change, negative = inhibition	Potency
CC(=O)N1CCN(C(=O)C2CCCN2Cc2ccc(-c3cc(C)cc(C)c3)cc2)CC1 (stereo not drawn)	22.3%	
O=C(c1n[nH]c2c1CCCC2)N1CCC2(CC1)NC(=O)N(c1ccc(F)cc1)N2	0.129%	
CC(C)=CCC1(CO)CCCN(Cc2ccccc2OCCO)C1 (stereo not drawn)	-6.74%	
Cn1ncc2c(C(=O)NCc3cccnc3)cc(C(C)(C)C)nc21	-10.6%	
O=C([C@@H]1C[C@H](c2ccc(F)cc2)N([S+](=O)([O-])C2CC2)C1)N1CCN(c2ccccn2)CC1	54.6%	
CN(C)CCc1c[nH]c2ccc(Cn3cncn3)cc12		2.71 µM (active)
Cc1ccccc1C(=O)N1CCC(C(=O)N2CCC(c3nc4ccncc4[nH]3)C2)CC1 (stereo not drawn)	6.85%	
NCc1ccccc1-c1cccc(O)c1	-17.9% [at 87.6 µM]	
Cc1nc(N2CCC(NCCNc3ccncc3C)CC2)c2ccsc2n1	-2.65%	
CC[C@H]1CN(C(=O)Nc2cccc(C(F)(F)F)c2)CC[C@H]1CC(=O)NCCSC	-20% [at 87.6 µM]	
Cc1cccc(Cc2c(C)nc3nc(SCc4ccccc4Cl)nn3c2C)c1	12.7%	
COc1ccc(-c2cn3cc(C(=O)NCc4ccc(F)cc4)nc3s2)cc1	-7.67%	
COCCOCC1(CNS(=O)(=O)c2c(C)noc2C)C[C@@H](O)[C@@H](O)C1 (stereo partly drawn)	4.32% [at 87.6 µM]	
Cc1ccc(OCC(=O)N2CCC(c3nn(C)c4c3COCC4)CC2)cc1	1.65%	
CC1=C[C@@H](CN2CCCC2)[C@H](C(C)C)C[C@H]1Cc1nnc(-c2ccc([N+](=O)[O-])cc2)o1	-27.7% [at 87.6 µM]	
COc1ccc(CN2CC(Oc3ccc(OC)cc3)C2)cc1	-5.4% [at 87.6 µM]	
CCN(CC)C(=O)CSc1nc2ccsc2c(=O)n1Cc1ccccc1Cl	-0.0876%	
COc1ccc(-c2ncc3c(n2)OCCN(CC2CC2)C3=O)cc1	-22.4% [at 87.6 µM]	
CC(=O)N1CCC(N[C@H]2C[C@@H](Cc3cc(CN(C)c4ccccc4)on3)C2(C)C)CC1	4.87% [at 87.6 µM]	
c1ccc(CNC[C@H]2Cn3cc(-c4ccccc4)nc3CO2)cc1	84.9% [at 87.6 µM]	
COc1ccc(OC)c(CN2CCC3(CC2)COCCN3C(=O)OCc2ccccc2)c1	-4.88%	
COCCNC(=O)[C@@H]1C[C@H](Oc2cccnc2)CN1C(=O)C1CC=CC1	9.07%	
O=C1NCCCCCCN(Cc2ccncc2)[C@@H]2CN(CC3CC3)CC[C@@H]12	-21.1%	
Cc1nnc(-c2cc(-c3ccccc3)ccn2)n1CCc1ccccc1	32.3% [at 87.6 µM]	
CCCCn1c(=O)c(C(=O)N2CCN(C(=O)c3ccccc3)CC2)nc2cccnc21	-2.39%	
Cc1ccccc1-c1ccnc(-c2nnc(C)n2C(C)C)c1	-7.25% [at 87.6 µM]	
COC(=O)c1cccc(NC(=O)N2CCc3c(nc4cc(-c5ccccc5)[nH]n4c3=O)C2)c1	37.1%	
COc1cccc(CNC(=O)N2CCCC3(C2)Nc2cccnc2NC3=NC2CCCC2)c1 (stereo not drawn)	-21.6%	
